# Experimental data reported in PubChem BioAssay (NCI).
# This is part of a sample that, as a whole, favours compounds with a hit. Of some 83,000 tested, about 20% had one in any assay.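 96-well plates, one dose, 48 hours. Percent growth reported; active if below 10.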 A number with no mark means an inactive call. The source made the active and inactive calls.
# Test system: EKVX NSCLC
# Assay: NCI-60 one-dose screen, 48 h (100 = growth as untreated, 0 = no growth, -100 = all killed)
# Conditions: 10 µM unless noted
row,Compound,growth
1,Cn1c(/C(C#N)=C/c2ccc3ccccc3c2)cc2ccccc21,37.4%
2,Cn1cc(-c2nc(-c3c[nH]c4ncccc34)cs2)c2cc(F)ccc21,14.5%
3,CC(=O)N1N=C(c2ccc(C)cc2)CC1c1ccc(Oc2ccc(Br)cc2)cc1 (stereo not drawn),83.1%
4,NC1=NN=C2N(N)C(=O)c3cnn(-c4ccccc4)c3N2c2nc(-c3ccccc3)cc(-c3ccccc3)c21,96.7%
5,CN(C)c1ccc(-c2ccc(-c3ccc(C(=N)N)c(F)c3)s2)cc1,-73.6% (active)
6,Cc1c(C)c2c(c(C)c1NC(=O)CCCCCCC(=O)O)CCC(C)(CCCC(C)CCCC(C)CCCC(C)C)O2 (stereo not drawn),86.3%
7,Cc1cc(C)nc(NC(N)=NCCc2ccccc2)n1,59.7%
8,C=C(C)[C@@H]1CC[C@]2(C(=O)O)CC[C@]3(C)[C@H](CC[C@@H]4[C@@]5(C)C/C(=C/c6ccc(OC)cc6)C(=O)C(C)(C)[C@@H]5CC[C@]43C)[C@@H]12,9.53% (active)
9,COc1ccc2[nH]cc(-c3nc(-c4c[nH]c5ncccc45)cs3)c2c1,64.4%
10,Cn1cccc1/C=C1/SC(=S)N(CCc2ccc(O)cc2)C1=O,61%
11,CN1CCN(CCOc2ccc(-c3cnc4c(-c5ccccc5F)cnn4c3)cc2)CC1,68.4%
12,Cc1ccc(-c2nc([P+](c3ccccc3)(c3ccccc3)c3ccccc3)c(N3CCOCC3)o2)cc1,17.6%
13,O=C1OC(c2ccc(Cl)c(Cl)c2)=C/C1=C/c1cccc([N+](=O)[O-])c1,91.8%
14,COc1ccccc1-n1cnc(N)c1C(=O)c1cc(OC)c(OC)c(OC)c1,55.3%
15,CN(C)CCCC1(c2ccc(F)cc2)OCc2cc(-c3ccc(C(F)(F)F)nc3)ccc21 (stereo not drawn),76.1%
16,Cc1ccc2c(c1)c(-c1nc(-c3c[nH]c4ncccc34)cs1)cn2C,35.1%
17,CC1(C)C(=O)/C(=C\c2ccco2)C[C@]2(C)[C@H]3CC[C@@H]4[C@@H](C(=O)/C=C/c5ccco5)CC[C@@]4(C)[C@]3(C)CC[C@@H]12,105%

row,Compound,growth
1,Cc1ccc(-c2nc([P+](c3ccccc3)(c3ccccc3)c3ccccc3)c(N3C[C@H]4C[C@H](C3)c3cccc(=O)n3C4)o2)cc1,80.6%
2,C=C(C)[C@@H]1CC[C@]2(CN)CC[C@]3(C)[C@H](CC[C@@H]4[C@@]5(C)CCC(=O)NC(C)(C)[C@@H]5CC[C@]43C)[C@@H]12,87.3%
3,Nc1c(Cl)cc(N=Nc2ccccc2)cc1Cl,69%
4,CC(=O)O[C@H]1CC[C@]2(C)[C@H]3C(=O)C=C4[C@@H]5C[C@](C)(C(=O)N6CCCNCC6)CC[C@]5(C)CC[C@@]4(C)[C@]3(C)CC[C@H]2C1(C)C,54.8%
5,CCCCCC1CCCCN1C(=O)OCC (stereo not drawn),124%
6,Cn1cc(-c2nc(-c3c[nH]c4ncccc34)cs2)c2cc(Br)ccc21,75.2%
7,O=C(N/N=C\c1ccccc1O)C1CC1,109%
8,COc1ccc(OCC(CO)N2CCN(c3ccccc3)CC2)cc1 (stereo not drawn),108%
9,Cn1cc(-c2nc(-c3c[nH]c4ncccc34)cs2)c2ccccc21,22.7%
10,CC1(C)CC[C@]2(C(=O)Nc3ccccn3)CC[C@]3(C)C(=CC[C@@H]4[C@@]5(C)C/C(=C/c6ccncc6)C(=O)C(C)(C)[C@@H]5CC[C@]43C)[C@@H]2C1,39.3%
11,C=C(C)[C@@H]1CC[C@]2(C(=O)O)CC[C@]3(C)[C@H](CC[C@@H]4[C@@]5(C)C/C(=C/c6cccc(I)c6)C(=O)C(C)(C)[C@@H]5CC[C@]43C)[C@@H]12,24.9%
12,Oc1cccc2oc(=S)[nH]c12,111%
13,CC(=O)O[C@H]1CC[C@@]2(C)C(=CC[C@@H]3[C@@H]2CC[C@]2(C)C(=O)N(O)C(=O)C[C@@H]32)C1,102%
14,COc1ccc2c(c1)c(-c1nc(-c3c[nH]c4ncccc34)cs1)cn2C,29.3%
15,O=C(O)c1cccc2c1Cc1cc([N+](=O)[O-])ccc1-2,61.9%
16,CCOc1ccc(NC(=O)c2ccccc2-c2ccccc2C(=O)O)cc1,101%
